This is an account of results in PubChem BioAssay AID1259245 (Vanderbilt High Throughput Screening Facility, 2017).

SMILES strings stand for the structures. In all, about 40,000 compounds went through this assay and about 1,400 (3.5%) were called active.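 Rule for the calls: active = any of four per-well response measures lying three or more SD from its plate-wide compound average, in either direction; inactive = the rest, inconclusive results apart.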 The entries come from a sample that favours actives as a whole.

For the test, the target named is Voltage-dependent calcium channel gamma-2 subunit (Mus musculus) + Glutamate receptor 2 (Rattus norvegicus) (UniProt O88602+P19491). In words: AMPAR-TARP gamma-2 complex positive or negative modulation – cell-based, membrane potential dye, primary screen (AID 1259245). The conditions noted are these: HEK293 GluA2+stargazin, membrane potential dye (FDSS), glutamate EC50, at 30 µM, hits were called plate by plate, in both directions; compound max-min signal: compound-alone response (agonism); glutamate slope, % of max: measured here: glutamate response slope, % max.
Voltage-dependent calcium channel gamma-2 subunit (Mus musculus) + Glutamate receptor 2 (Rattus norvegicus), sequence (O88602 whole entry, looked up): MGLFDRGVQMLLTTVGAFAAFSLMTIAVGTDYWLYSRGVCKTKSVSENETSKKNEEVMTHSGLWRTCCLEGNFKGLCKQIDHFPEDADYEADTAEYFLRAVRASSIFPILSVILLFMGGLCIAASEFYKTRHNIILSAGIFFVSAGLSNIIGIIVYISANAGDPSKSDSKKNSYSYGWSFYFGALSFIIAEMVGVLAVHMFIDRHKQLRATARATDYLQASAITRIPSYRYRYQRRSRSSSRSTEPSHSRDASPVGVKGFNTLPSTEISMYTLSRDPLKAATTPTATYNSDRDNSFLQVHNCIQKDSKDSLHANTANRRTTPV
Voltage-dependent calcium channel gamma-2 subunit (Mus musculus) + Glutamate receptor 2 (Rattus norvegicus), sequence (P19491 whole entry, looked up): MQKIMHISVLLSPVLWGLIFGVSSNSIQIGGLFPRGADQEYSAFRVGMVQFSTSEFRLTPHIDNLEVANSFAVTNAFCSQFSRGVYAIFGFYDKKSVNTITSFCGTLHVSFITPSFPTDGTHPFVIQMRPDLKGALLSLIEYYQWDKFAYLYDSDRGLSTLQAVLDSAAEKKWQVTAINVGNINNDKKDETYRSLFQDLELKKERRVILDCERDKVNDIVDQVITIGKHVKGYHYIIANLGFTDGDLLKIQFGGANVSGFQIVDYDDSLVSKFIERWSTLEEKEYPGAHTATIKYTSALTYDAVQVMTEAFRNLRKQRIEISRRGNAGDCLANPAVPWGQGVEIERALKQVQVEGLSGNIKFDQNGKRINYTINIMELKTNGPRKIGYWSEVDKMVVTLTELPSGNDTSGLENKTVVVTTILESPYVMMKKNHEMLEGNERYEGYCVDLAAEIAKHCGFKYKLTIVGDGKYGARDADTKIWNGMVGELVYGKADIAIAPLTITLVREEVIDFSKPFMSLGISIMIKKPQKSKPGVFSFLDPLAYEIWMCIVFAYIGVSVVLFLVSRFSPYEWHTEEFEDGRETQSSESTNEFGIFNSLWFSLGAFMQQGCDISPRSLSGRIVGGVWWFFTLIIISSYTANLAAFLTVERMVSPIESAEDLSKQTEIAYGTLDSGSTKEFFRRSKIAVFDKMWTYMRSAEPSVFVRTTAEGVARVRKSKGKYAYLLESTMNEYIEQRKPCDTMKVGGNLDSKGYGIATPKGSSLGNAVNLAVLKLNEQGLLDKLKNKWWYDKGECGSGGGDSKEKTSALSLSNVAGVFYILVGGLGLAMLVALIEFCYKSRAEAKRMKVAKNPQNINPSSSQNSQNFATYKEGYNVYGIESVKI
`COc1ccc2c(=O)c(Oc3ccc(C(=O)Nc4cccnc4)cc3)c(C)oc2c1`: the compound max-min signal is 0.137; the glutamate response, % of max was 24.4% (inactive); the glutamate slope, % of max turned out to be 41.6%.
For the molecule `CC(NC(=O)C12CC3CC(CC(C3)C1)C2)C(=O)N/N=C/c1ccc([N+](=O)[O-])o1` (stereo not given), the compound max-min signal came out at 0.133; the glutamate response, % of max is 27.9% (inactive); the glutamate slope, % of max worked out at 52.7%.
The like results for `O=C(NCc1ccc2c(c1)OCO2)c1ccc(=O)[nH]n1` were, in that order, 0.05, 25.6% (inactive) and 54.3%.
The like results for `O=S(=O)(c1ccc(C2CCCCC2)cc1)N1CCC(Cc2ccccc2)CC1` were, in that order, 0.0564, 25.6% (inactive) and 44.4%.
The like results for `CC(=O)c1sc(NC(=O)C2CCCN(S(C)(=O)=O)C2)nc1-c1ccccc1` (stereo not given) were, in that order, 0.126, 21.7% (inactive) and 40.2%.
Take `CCOc1ccccc1C(=O)N1CCN(c2ccc(-c3ccccn3)nn2)CC1`: the compound max-min signal was found to be 0.189; the glutamate response, % of max was 31.9% (active); the glutamate slope, % of max worked out at 43.1%.
Take `COc1ccc(S(=O)(=O)NCC(c2cccn2C)N2CCOCC2)cc1OC` (stereo not given): the compound max-min signal is 0.0786; the glutamate response, % of max was 34.5% (inactive); the glutamate slope, % of max was determined as 60.4%.
For `Cc1cc([N+](=O)[O-])ccc1NC(=O)C(=O)NCc1ccncc1`, in that order: 0.158, 47.7% (inactive) and 65.6%.
For `CSc1ccc(CC(=O)Nc2nc(-c3nc4ccccc4s3)cs2)cc1`, in that order: 0.102, 33% (inactive) and 57.3%.
The like results for `COc1ccc(NC(=O)CSc2nccn(-c3cccc(F)c3)c2=O)cc1Cl` were, in that order, 0.114, 29.6% (inactive) and 46.8%.
On to `COc1ccc(CCNC(=O)CCc2sc(C)nc2-c2cccs2)cc1`, for which the compound max-min signal is 0.0606; the glutamate response, % of max was 19.1% (inactive); the glutamate slope, % of max amounted to 37.1%.
Regarding `COc1ccc(CCNC(=O)Cn2nc(-c3ccccc3OC)ccc2=O)cc1`, the compound max-min signal was 0.0465; the glutamate response, % of max was 26.6% (inactive); the glutamate slope, % of max was 53.9%.
As for `COc1ccc(OC)c(-c2ccc(=O)n(CC(=O)N3CCOCC3)n2)c1`, the compound max-min signal is 0.0773; the glutamate response, % of max was 62.3% (inactive); the glutamate slope, % of max was 97.9%.
With `O=C(CCSc1ccccc1)NCC1(c2cccs2)CCOCC1`, the compound max-min signal was found to be 0.0983; the glutamate response, % of max was 28% (inactive); the glutamate slope, % of max turned out to be 50.4%.
The like results for `CCCC(=O)N1CCN(c2ccc(Nc3cc(C)ccn3)nn2)CC1` were, in that order, 0.194, 23.7% (active) and 43.2%.
For `CCC(C)c1ccccc1OCC(O)CN` (stereo not given), the compound max-min signal was found to be 0.0631; the glutamate response, % of max was 21.1% (inactive); the glutamate slope, % of max turned out to be 39.8%.
With `COc1cc(NS(=O)(=O)c2ccc(NC(=O)c3ccc(S(=O)(=O)N4CCOCC4)cc3)cc2)ncn1`, the compound max-min signal was 0.0995; the glutamate response, % of max is 43.4% (inactive); the glutamate slope, % of max amounted to 72.4%.
The like results for `COc1cc(NS(=O)(=O)c2ccccc2F)ccc1N1CCCCC1=O` were, in that order, 0.0504, 15.5% (inactive) and 35.3%.
The like results for `CSc1cccc(NC(=O)Cn2c(=O)n(C3CC3)c(=O)c3nscc32)c1` were, in that order, 0.107, 26.5% (inactive) and 50.3%.
Regarding `Cc1cc(C)c2c(n1)sc1c(=O)n(CC(=O)Nc3ccccc3Br)cnc12`, the compound max-min signal amounted to 0.125; the glutamate response, % of max is 47% (inactive); the glutamate slope, % of max is 70.2%.
Take `CCS(=O)(=O)N1CCCc2ccc(NS(=O)(=O)c3cc(C)c(C)cc3OC)cc21`: the compound max-min signal turned out to be 0.0618; the glutamate response, % of max was 43.6% (inactive); the glutamate slope, % of max turned out to be 69.1%.
As to `CC(C)C(=O)Nc1ccc(SCC(=O)c2ccccc2)nn1`, the compound max-min signal amounted to 0.113; the glutamate response, % of max was 25.4% (inactive); the glutamate slope, % of max worked out at 42.3%.
Take `CC(C)c1cc(NCCN2CCOCC2)n2ncc(-c3ccccc3)c2n1`: the compound max-min signal is 0.126; the glutamate response, % of max was 34% (inactive); the glutamate slope, % of max is 54.5%.
As to `O=S(=O)(NC1(c2nc(-c3ccsc3)no2)CCCCC1)c1ccccc1`, the compound max-min signal was 0.127; the glutamate response, % of max was 19.9% (active); the glutamate slope, % of max is 36.2%.
For `Cc1ccc(F)cc1NC(=O)CSc1ncc(S(=O)(=O)c2ccc(Cl)s2)c(N)n1`, in that order: 0.162, 28.9% (inactive) and 52.4%.
The like results for `COC(=O)N1CCC(CNS(=O)(=O)c2ccc(OC(F)(F)F)cc2)CC1` were, in that order, 0.114, 39.2% (inactive) and 61.1%.
As for `CN(C)S(=O)(=O)NCC#CCN1CCc2ccccc2C1`, the compound max-min signal stood at 0.0659; the glutamate response, % of max is 38.5% (inactive); the glutamate slope, % of max is 57.8%.
For `CCOc1ccc2nc(NC(=O)c3ccc(S(=O)(=O)Nc4cccnc4)o3)sc2c1`, in that order: 0.179, 32% (active) and 55.6%.
For `O=[N+]([O-])c1cccc(S(=O)(=O)NCC(c2cccs2)N2CCOCC2)c1` (stereo not given), in that order: 0.129, 23.5% (active) and 44.4%.
Turning to `Cc1cc(C)n(CCNC(=O)/C=C/c2cccs2)n1`, the compound max-min signal was found to be 0.131; the glutamate response, % of max is 25.6% (inactive); the glutamate slope, % of max came out at 56.8%.
For `COCCCn1c(C(=O)Nc2cccnc2)cc2c(=O)n(C)c(=O)n(C)c21`, in that order: 0.306, 24.6% (active) and 44.9%.
For `COC(=O)c1ccc(NC(=O)Cn2c(=O)n(C(C)C)c(=O)c3nscc32)cc1`, in that order: 0.116, 34.2% (inactive) and 56.9%.
With `CCN(CC)C(=O)C(=O)c1cn(CC(=O)N2CCOCC2)c2ccccc12`, the compound max-min signal amounted to 0.0509; the glutamate response, % of max is 31.2% (inactive); the glutamate slope, % of max stood at 53.3%.
The like results for `COc1cc(Cl)ccc1C(=O)NC1(c2nc(-c3ccsc3)no2)CCCCC1` were, in that order, 0.0754, 37.6% (inactive) and 63.1%.
With `CC1CCN(CC(O)COc2ccc(C(=O)c3ccccc3)cc2)CC1` (stereo not given), the compound max-min signal stood at 0.0506; the glutamate response, % of max was 53.3% (inactive); the glutamate slope, % of max stood at 82.1%.
Regarding `O=C(NCC(O)(c1ccccc1)C1CC1)c1ccccc1Br` (stereo not given), the compound max-min signal is 0.0722; the glutamate response, % of max was 13.9% (inactive); the glutamate slope, % of max was determined as 40%.
As to `O=C(Nc1cccs1)N1CCC(c2nnc(-c3ccc(F)cc3)o2)CC1`, the compound max-min signal turned out to be 0.0749; the glutamate response, % of max is 44.9% (inactive); the glutamate slope, % of max amounted to 64.6%.
Turning to `Cc1ccc(NC(=O)Cn2nc(-c3ccco3)c3sc(N4CCOCC4)nc3c2=O)c(C)c1`, the compound max-min signal came to 0.131; the glutamate response, % of max is 34% (active); the glutamate slope, % of max is 56.8%.
For `COc1ccc(CNC(=O)C(=O)NCC2CCN(Cc3cccs3)CC2)cc1`, in that order: 0.0534, 41.2% (inactive) and 57.3%.
For `O=C(NCC1CCN(Cc2ccsc2)CC1)C(=O)Nc1ccon1`, in that order: 0.08, 38.4% (inactive) and 57.1%.
The like results for `O=C(COc1ccc(Cl)cc1)NCCOc1ccc2nnc(-c3cccc(F)c3)n2n1` were, in that order, 0.0351, 38.7% (inactive) and 69.7%.
With `COc1cccc2sc(N(Cc3ccco3)C(=O)CSCc3ccccc3)nc12`, the compound max-min signal was found to be 0.0832; the glutamate response, % of max is 31.9% (inactive); the glutamate slope, % of max was 54.9%.
For `CCc1ccc(S(=O)(=O)N2CCN(c3ccc(Nc4cccc(C)n4)nn3)CC2)cc1`, in that order: 0.366, 22.6% (active) and 37.7%.
Regarding `O=C(CCc1ccccc1)NCC1CCN(Cc2ccsc2)CC1`, the compound max-min signal stood at 0.0535; the glutamate response, % of max was 10.8% (active); the glutamate slope, % of max was found to be 27.6%.
Take `COc1ccc2sc(N(CC3CCCO3)C(=O)C3CCCC3)nc2c1` (stereo not given): the compound max-min signal amounted to 0.117; the glutamate response, % of max is 20% (inactive); the glutamate slope, % of max amounted to 33.1%.
